Our source for the NP40-soluble protein abundance values is the supplement of paper PMC6411743.

± gives the standard deviation of the averaged measurements. The full data set covers some 5,400 targets. This sample favours those with the largest changes.

Compound in the experiment: Nc1nc2c(ncn2[C@@H]2O[C@H](COP(=O)(O)OP(=O)(O)OP(=O)(O)O)[C@@H](O)[C@H]2O)c(=O)[nH]1 [guanosine triphosphate]
Nature of the experiment: NP40-soluble protein abundance relative to vehicle (solubility fold change) (ratio); higher = more soluble protein in presence of GTP. The procedure:
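Solubility proteome profiling in Jurkat crude lysate. Lysate was treated with Mg-GTP (0.1-10 mM) for 10 min at room temperature and 3 min at 37 °C, then solubilised with 0.8% NP40 and benzonase, followed by ultracentrifugation. Proteins were quantified by TMT10 LC-MS/MS; the value is the NP40-soluble abundance relative to the NP40-processed vehicle, from 3 independent experiments.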

UniProt Q9C037, sequence (Q9C037 whole entry, one chain of several): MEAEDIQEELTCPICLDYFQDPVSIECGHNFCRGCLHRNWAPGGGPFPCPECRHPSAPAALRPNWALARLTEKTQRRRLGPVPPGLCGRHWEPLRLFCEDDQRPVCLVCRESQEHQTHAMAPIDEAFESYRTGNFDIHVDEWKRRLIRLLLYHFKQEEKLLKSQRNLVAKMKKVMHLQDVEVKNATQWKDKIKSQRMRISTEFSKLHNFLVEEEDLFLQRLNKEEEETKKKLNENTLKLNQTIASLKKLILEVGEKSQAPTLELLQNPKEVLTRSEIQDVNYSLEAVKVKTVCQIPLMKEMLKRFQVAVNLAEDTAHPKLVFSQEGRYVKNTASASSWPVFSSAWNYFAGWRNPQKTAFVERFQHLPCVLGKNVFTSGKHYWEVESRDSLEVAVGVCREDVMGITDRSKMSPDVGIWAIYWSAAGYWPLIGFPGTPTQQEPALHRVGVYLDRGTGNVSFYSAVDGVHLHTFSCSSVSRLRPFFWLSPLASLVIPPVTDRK
UniProt P54578, sequence (P54578 whole entry): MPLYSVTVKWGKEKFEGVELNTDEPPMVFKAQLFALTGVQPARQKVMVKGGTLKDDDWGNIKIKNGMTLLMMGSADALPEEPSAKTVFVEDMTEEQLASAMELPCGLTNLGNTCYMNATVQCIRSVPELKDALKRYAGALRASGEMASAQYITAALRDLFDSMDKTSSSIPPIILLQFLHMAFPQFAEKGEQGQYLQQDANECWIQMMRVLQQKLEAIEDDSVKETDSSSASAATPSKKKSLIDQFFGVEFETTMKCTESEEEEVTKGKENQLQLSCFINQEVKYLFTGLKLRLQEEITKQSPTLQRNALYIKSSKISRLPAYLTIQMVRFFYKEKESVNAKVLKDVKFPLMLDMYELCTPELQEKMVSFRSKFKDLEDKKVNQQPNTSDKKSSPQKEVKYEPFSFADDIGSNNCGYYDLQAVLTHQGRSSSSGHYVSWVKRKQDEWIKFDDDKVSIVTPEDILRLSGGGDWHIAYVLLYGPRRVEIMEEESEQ
UniProt P22830, sequence (P22830 whole entry, one chain of several): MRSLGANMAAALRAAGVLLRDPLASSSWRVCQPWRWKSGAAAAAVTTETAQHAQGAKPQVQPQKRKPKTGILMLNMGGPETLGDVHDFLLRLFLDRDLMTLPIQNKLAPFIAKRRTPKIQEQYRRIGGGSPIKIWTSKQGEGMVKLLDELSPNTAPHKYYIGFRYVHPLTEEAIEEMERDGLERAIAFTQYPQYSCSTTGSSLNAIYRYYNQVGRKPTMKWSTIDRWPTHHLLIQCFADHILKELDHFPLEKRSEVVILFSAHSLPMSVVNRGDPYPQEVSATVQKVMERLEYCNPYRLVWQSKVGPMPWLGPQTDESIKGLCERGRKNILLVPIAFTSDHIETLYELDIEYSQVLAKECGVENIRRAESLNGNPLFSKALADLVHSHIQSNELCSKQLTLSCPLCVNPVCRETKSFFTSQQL
UniProt P06729, sequence (P06729 whole entry): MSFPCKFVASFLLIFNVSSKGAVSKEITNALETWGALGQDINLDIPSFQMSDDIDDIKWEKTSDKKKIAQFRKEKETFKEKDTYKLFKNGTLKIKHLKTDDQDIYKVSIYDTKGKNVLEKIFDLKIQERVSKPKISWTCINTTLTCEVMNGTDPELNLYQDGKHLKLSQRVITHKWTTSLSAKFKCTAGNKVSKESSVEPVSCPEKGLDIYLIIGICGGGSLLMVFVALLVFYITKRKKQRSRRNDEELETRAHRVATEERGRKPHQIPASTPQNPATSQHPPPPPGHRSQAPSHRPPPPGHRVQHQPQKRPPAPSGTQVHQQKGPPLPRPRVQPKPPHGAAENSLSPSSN

In the case of K7EPN2|P22830|P22830-2 (UniProt P22830), the NP40-soluble protein abundance runs as follows: (concentration: 0.1mM) 1.06 ± 0.013; (concentration: 0.5mM) 1.06 ± 0.034; (concentration: 1mM) 0.972 ± 0.015; (concentration: 2mM) 0.945 ± 0.055; (concentration: 4mM) 0.958 ± 0.039; (concentration: 6mM) 0.939 ± 0.03. Besides, the NP40-soluble protein abundance by setting is: (concentration: 8mM) 0.928 ± 0.043; (concentration: 10mM) 0.885 ± 0.05.
As for UniProt P06729, the NP40-soluble protein abundance by setting is: (concentration: 0.1mM) 0.895 ± 0.023; (concentration: 0.5mM) 0.902 ± 0.035; (concentration: 1mM) 0.912 ± 0.02; (concentration: 2mM) 0.88 ± 0.072; (concentration: 4mM) 0.852 ± 0.038; (concentration: 6mM) 0.89 ± 0.053. For the same target, the NP40-soluble protein abundance reads like this: (concentration: 8mM) 0.893 ± 0.036; (concentration: 10mM) 0.903 ± 0.039.
For RPL21 (UniProt P46778), the NP40-soluble protein abundance by setting is: (concentration: 0.1mM) 0.981 ± 0.092; (concentration: 0.5mM) 1 ± 0.082; (concentration: 1mM) 1.05 ± 0.12; (concentration: 2mM) 1.01 ± 0.14; (concentration: 4mM) 0.914 ± 0.2; (concentration: 6mM) 0.856 ± 0.19. In addition, the NP40-soluble protein abundance reads like this: (concentration: 8mM) 0.72 ± 0.22; (concentration: 10mM) 0.971 ± 0.23.
As to UniProt P54578|P54578-2, the NP40-soluble protein abundance came out at 0.975 ± 0.029 (concentration: 0.1mM); 0.998 ± 0.021 (concentration: 0.5mM); 0.935 ± 0.027 (concentration: 1mM); 0.922 ± 0.013 (concentration: 2mM); 0.903 ± 0.026 (concentration: 4mM); 0.897 ± 0.02 (concentration: 6mM). Besides, the NP40-soluble protein abundance was determined as 0.895 ± 0.038 (concentration: 8mM) and 0.876 ± 0.046 (concentration: 10mM).
In the case of “H7C0Q6|Q9C037|Q9C037-2|Q9C037-3 (UniProt Q9C037)”, the NP40-soluble protein abundance is, setting by setting: (concentration: 0.1mM) 1.08 ± 0.076; (concentration: 0.5mM) 1.037 ± 0.0073; (concentration: 1mM) 1.03 ± 0.068; (concentration: 2mM) 0.998 ± 0.052; (concentration: 4mM) 0.968 ± 0.069; (concentration: 6mM) 0.981 ± 0.063. Further, the NP40-soluble protein abundance stood at 0.979 ± 0.07 (concentration: 8mM) and 0.918 ± 0.074 (concentration: 10mM).
